Sampled rows, rich in hits. Any-hit rate of the full collection: about 11%.
NS1 inh: influenza NS1 inhibition | Potency, µM (series often up to 46.1 µM), without a hit: top-dose activity, positive = more growth | 270,000 compounds, 0.4% hits | AID 2326; calls by dose curve; further: actives are rising curves; nearly all actives have a fitted effect of over 50% in size
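A cell-based growth assay was used: compounds that relieve NS1-induced slow growth of budding yeast raise OD600. Assay medium was yeast nitrogen base with ammonium sulphate and -URA supplement, pH 6.0, with 2% galactose.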
Sm TGR inh: S. mansoni TGR enzyme inhibition | Potency, µM (top dose mostly 114 µM), inactives show top-dose activity change, negative = inhibition, most hits filed as inhibitors | Q962Y6 | 360,000 compounds, 3% hits | purified TGR, DTNB reduction, TNB absorbance 405 nm; further: on the % scale 0 is the no-effect control and ±100 the full control effect; nearly all actives have a fitted effect of over 60% in size
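First, TGR (20 nM dispensed) and NADPH were mixed with compound. Second, a 15 min room-temperature incubation followed. Third, further NADPH and then DTNB were added to start the reaction. Finally, TNB absorbance was monitored kinetically.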
Pf growth 48h: P. falciparum growth inhibition at 48 hours (one generation) | 310,000 compounds, 5.9% hits | AID 504832 | Potency, µM (doses to about 28.7 µM), for the others: at the highest dose activity change, negative = inhibition, actives largely listed as inhibitors | P. falciparum luciferase growth in erythrocytes, 48 h; further: on the % scale 0 is the no-effect control and ±100 the full control effect
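First compound was added to culture medium, then infected red cells at 0.1% parasitemia and 2% hematocrit (final). After incubation at 37 C under 5% CO2, luciferase detection reagent was dispensed and light output recorded.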
AMA1-RON2 inh: inhibitors of Plasmodium falciparum AMA1-RON2 interaction. AlphaScreen AMA1-biotinylated RON2 peptide binding. Potency, µM (series often up to 58.2 µM), without a hit: top-dose activity change, negative = inhibition, actives largely listed as inhibitors. 360,000 compounds, 0.2% hits. AID 720542;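 further: 0% = vehicle wells and -100% = peptide control; nearly all actives have a fitted effect of over 45% in size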
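AMA1 (3D7) with his tag at 25 nM final met compounds first, then biotinylated RON2 peptide at 25 nM; detection used donor plus acceptor beads, 10 µg/mL apiece, read by AlphaScreen after 30 min at room temperature.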
Pf growth 96h: P. falciparum growth inhibition at 96 hours; 320,000 compounds, 6.9% hits; AID 504834; P. falciparum luciferase reporter growth, 96 h; Potency, µM (titrated, usually from 28.7 µM), for the others: at the top dose activity change, negative = inhibition, hits mostly inhibitors; further: on the % scale 0 is the no-effect control and ±100 the full control effect
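Luminescence readout: decreased luciferase signal marks inhibited growth of reporter-expressing P. falciparum in infected red cells (2% hematocrit, 0.05% parasitemia final), exposed to compound two generations (96 h, 37 C, 5% CO2).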
* hit, by the source's call; [ ] = remark or other dose. Unless noted, the call rests on the fitted dose curve; in most records, active means well fitted curve in the direction sought with a large enough effect; inconclusive means small, poorly fitted or top-dose-only effect, or another doubt; inactive means no such curve, though single readings can be large; an effect the other way counts as inactive or inconclusive. Potency means the concentration at half of the fitted maximal effect.

Screening COc1cccc(-c2nc(NC(C)(C)C)c3ccccc3n2)c1O returned NS1 inh 6.1%, Sm TGR inh -8.2%, Pf growth 48h 10.4µM*, AMA1-RON2 inh -19.5% and Pf growth 96h inconclusive.
`CC(OC(=O)c1cccc(-n2cnnn2)c1)C(=O)NCc1ccccc1` (centres undefined) gave Sm TGR inh -1.1%, Pf growth 48h 9.4%, AMA1-RON2 inh -4.6% and Pf growth 96h 13.8%.
For Oc1ccc(C(c2nnnn2C2CCCC2)N2CCc3ccccc3C2)cc1 (centres undefined) the results were NS1 inh 4.1%, Sm TGR inh 3.16µM*, Pf growth 48h inconclusive and AMA1-RON2 inh -12.3%.
`Cn1cnnc1Sc1ccc(C(F)(F)F)cc1[N+](=O)[O-]` gave Sm TGR inh -15.5%, Pf growth 48h -3.0%, AMA1-RON2 inh 28.6% and Pf growth 96h -9.9%.
`CC1CCc2cc(F)ccc2N1C(=O)CSc1nnc2c(n1)[nH]c1ccccc12` (centres undefined) gave NS1 inh 12.8%, Sm TGR inh 3.6%, Pf growth 48h 1.47µM*, AMA1-RON2 inh 14.3% and Pf growth 96h inconclusive.
For CCCn1c(SCC(=O)N2CCc3ccccc32)nnc1-c1ccco1 the results were NS1 inh -9.6%, Sm TGR inh -3.2%, Pf growth 48h inconclusive, AMA1-RON2 inh 10.2% and Pf growth 96h inconclusive.
For CCc1c(C)nc(SCC(=O)N2CCCCC2CC)[nH]c1=O (centres undefined) the results were NS1 inh -4.3%, Sm TGR inh -5.2%, Pf growth 48h 2.08µM*, AMA1-RON2 inh -3.8% and Pf growth 96h -2.8%.
Screening Cc1ccccc1C(=O)n1nc(-c2ccco2)nc1NCc1cccs1 returned Sm TGR inh -33.4%.
S=C1NCCc2ccc(Cl)cc2C1c1ccccc1Cl (centres undefined) was read as NS1 inh 26.0%, Sm TGR inh 3.0%, Pf growth 48h 11.7µM*, AMA1-RON2 inh 91.1% and Pf growth 96h inconclusive.
Screening Cc1cccc(N2CCN(C(=O)CCC(=O)N3CC(C)Oc4ccc(C)cc43)CC2C)c1 (centres undefined) returned NS1 inh 12.7%, Sm TGR inh 0.8%, Pf growth 48h 13.1µM*, AMA1-RON2 inh -23.9% and Pf growth 96h -0.5%.
`CC(=O)c1cccc(NC(=S)N2CCN(S(=O)(=O)c3ccccc3)CC2)c1` gave NS1 inh 15.3%, Sm TGR inh inconclusive, Pf growth 48h inconclusive, AMA1-RON2 inh inconclusive and Pf growth 96h 4.15µM*.
`COc1ccc(-c2[nH]ncc2C(=O)NCc2ccccc2C)cc1` gave Sm TGR inh 0.3%.
For O=C(NC(=S)Nc1cc(C(F)(F)F)ccc1N1CCOCC1)c1ccco1 the results were NS1 inh 2.9%, Sm TGR inh 11.2µM*, Pf growth 48h inconclusive, AMA1-RON2 inh 36.4% and Pf growth 96h inconclusive.
`Cc1cc(NC(=O)c2ccco2)sc1C` gave Sm TGR inh -23.5%, Pf growth 48h 264.6%, AMA1-RON2 inh -9.1% and Pf growth 96h 308.3%.
For Cc1nnc(SC(C)C(=O)Nc2ncc(Cl)cc2Cl)n1Cc1ccccc1 (centres undefined) the results were NS1 inh 8.8%, Sm TGR inh -0.5%, Pf growth 48h inconclusive, AMA1-RON2 inh inconclusive and Pf growth 96h 2.08µM*.
`CC1CCN(C(=O)CSc2nc(=O)n3ccccc3n2)CC1` gave Sm TGR inh 6.9%, Pf growth 48h 4.2%, AMA1-RON2 inh 27.5% and Pf growth 96h -15.5%.
O=C(CCCN1C(=O)/C(=C\c2ccco2)SC1=S)Nc1ccc(O)cc1C(=O)O was read as NS1 inh inconclusive, Sm TGR inh 10µM*, Pf growth 48h 11.0%, AMA1-RON2 inh -2.4% and Pf growth 96h 2.1%.
`CCOc1ccc(NC(=O)CN(C)C(=O)c2ccccc2OCc2cccc(C)c2)cc1OCC` gave Sm TGR inh 6.1%, Pf growth 48h inconclusive, AMA1-RON2 inh 30.0%[11.6 µM] and Pf growth 96h inconclusive.
`COc1ccc(/C=N/NC(=O)c2ccoc2C)cc1COc1c(C)cccc1C` gave NS1 inh -115.4%, Sm TGR inh 4.0%, Pf growth 48h inconclusive, AMA1-RON2 inh 1.8% and Pf growth 96h 10.4µM*.

Assay outcomes: PubChem, National Center for Advancing Translational Sciences (NCATS)
